In PubChem BioAssay one finds composite z-score, composite Z-score and z-score data, which are given here for five compounds.

Activity calls are given as the source filed them.

The target of one assay is Albumin (Bos taurus) (UniProt P02769). The assay is described as follows: bovine serum albumin binders on microarray, profiling panel, artefact control for SMM control protein annotation, biochemical, small-molecule microarray, Alexa647 label, 635/667 nm fluorescence (AID 1118).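 Further: score merges 667 nm emission intensity and signal-to-noise per printed compound spot.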 Conditions: BSA-A647 binding, fluorescence 635 nm, higher = more signal.
Chain of Albumin (Bos taurus) (P02769 whole entry, looked up): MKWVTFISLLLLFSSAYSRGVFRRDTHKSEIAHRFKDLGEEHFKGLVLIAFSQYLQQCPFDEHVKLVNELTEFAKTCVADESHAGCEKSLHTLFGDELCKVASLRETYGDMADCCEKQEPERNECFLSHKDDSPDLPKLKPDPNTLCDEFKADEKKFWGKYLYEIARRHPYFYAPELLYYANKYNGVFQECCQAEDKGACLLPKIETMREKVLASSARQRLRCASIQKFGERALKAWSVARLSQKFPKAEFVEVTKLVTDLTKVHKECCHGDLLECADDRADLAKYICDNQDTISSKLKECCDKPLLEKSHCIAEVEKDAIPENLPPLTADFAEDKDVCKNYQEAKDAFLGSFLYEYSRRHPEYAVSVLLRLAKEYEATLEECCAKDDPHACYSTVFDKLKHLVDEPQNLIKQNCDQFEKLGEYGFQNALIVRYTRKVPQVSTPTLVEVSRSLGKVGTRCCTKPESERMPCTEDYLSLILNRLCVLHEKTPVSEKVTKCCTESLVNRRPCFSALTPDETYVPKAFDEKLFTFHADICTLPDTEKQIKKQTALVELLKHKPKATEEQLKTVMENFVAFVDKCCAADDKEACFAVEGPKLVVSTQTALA
Assay [1] in a line: small-molecule microarray binders of probe aXIP, primary screen, biochemical, NeuroSMM set, 635/667 nm fluorescence (AID 1119).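 Further: probe is the protein aXip251-270 applied at 1 µg/mL to compound-printed slides; binding of probe to printed compounds measured as 667 nm fluorescence plus signal to noise.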 The settings on record: higher = more signal, called active from +8 up or from −8 down.
Assay [2] is described as follows: small-molecule binders of probe aNOTCH3, primary screen, biochemical, small-molecule microarray, 635/667 nm fluorescence (AID 1120).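 Further: probe is a biotin-tagged antibody raised against NOTCH3 rather than NOTCH3 protein; score merges spot fluorescence near 667 nm with spot signal to noise.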 The settings on record: higher = more signal.
A short description of assay [3]: small-molecule binders of probe aNOTCH2, primary screen, biochemical, small-molecule microarray, 635/667 nm fluorescence (AID 1121).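 Further: score merges feature fluorescence read at 667 nm with its signal to noise.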 The settings on record: higher = more signal.
For assay [4], the target named is Carbonic anhydrase 2 (Homo sapiens) (UniProt P00918). The assay is described as follows: CAII small-molecule binders, profiling panel, biochemical, small-molecule microarray, Alexa647-labelled CAII (AID 1122). The settings on record: CAII-A647 binding fluorescence, higher = more signal.
The nature of assay [5]: COS7 lysate on small-molecule microarray, probe aHis, 635 nm (AID 1123).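 Further: z-score combines 667nm fluorescence intensity with signal-to-noise per printed compound spot.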 The settings on record: COS7 cell lysate, fluorescence, higher = more signal.
Assay [6] can be described thus: compound binding in COS7 lysate, probe aLAP1, primary screen, cell lysate, small-molecule microarray (AID 1124).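 Further: lysate comes from COS7 cells expressing LAP1 and is applied at 0.3 µg/mL; score merges spot fluorescence near 667 nm with signal-to-noise over triplicate slides.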 The settings on record: probe aLAP1, fluorescence, higher = more signal.
The test system of a further assay is Sam68 (KHDRBS1). In words: Sam68 small-molecule binders, primary screen, biochemical, small-molecule microarray, 635 nm fluorescence (AID 1125).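 Further: score merges 667 nm channel intensity with signal to noise over triplicate slides.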 Conditions: small-molecule microarray binding, higher = more signal.
Assay [7] has as its system Chordin-like protein 2 (CHRDL2). The assay is described as follows: CHRDL2 small-molecule binders, primary screen, biochemical, small-molecule microarray, 635 nm fluorescence (AID 1126).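 Further: printed compound slides probed with Chrdl2 protein at 4 µg/mL for 1 h at 4 C; score merges 667 nm emission intensity with signal to noise over three replicate slides.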 Conditions: small-molecule microarray binding, fluorescence 635 nm; higher = more signal.
In assay [8] the target is Concanavalin-A (Canavalia ensiformis) (UniProt P02866). The assay is described as follows: ConA small-molecule binders, primary screen, artefact control for SMM control protein annotation, biochemical, small-molecule microarray, Alexa647 label, 635 nm (AID 1127).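 Further: z combines 667 nm emission intensity with signal-to-noise across three replicate slides.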 The settings on record: ConA-A647 binding fluorescence, higher = more signal.
Chain of Concanavalin-A (Canavalia ensiformis) (P02866 whole entry, looked up): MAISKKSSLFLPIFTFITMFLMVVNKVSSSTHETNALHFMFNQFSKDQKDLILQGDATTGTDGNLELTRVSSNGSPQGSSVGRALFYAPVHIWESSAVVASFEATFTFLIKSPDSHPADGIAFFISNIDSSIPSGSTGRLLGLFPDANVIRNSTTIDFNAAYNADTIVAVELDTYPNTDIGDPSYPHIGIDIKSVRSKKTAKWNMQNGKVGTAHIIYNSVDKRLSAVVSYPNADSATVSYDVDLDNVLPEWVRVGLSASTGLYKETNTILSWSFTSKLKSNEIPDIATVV
A short description of assay [9]: anti-His antibody binders, primary screen, artefact control for SMM control protein annotation, biochemical, small-molecule microarray, 635 nm fluorescence (AID 1128).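 Further: score merges feature fluorescence with signal-to-noise for each printed compound spot.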 The settings on record: anti-His Alexa647 antibody binding, higher = more signal.
Assay [10] relates to Human papillomavirus type 1a E7 protein (residues 1-88). In words: HPV1a E7 small-molecule binders, primary screen, biochemical, small-molecule microarray, residues 1-88, 635 nm (AID 1129). Conditions: small-molecule microarray binding, fluorescence 635 nm; higher = more signal.
Assay [11] addresses Focal adhesion kinase 1 (Homo sapiens) (UniProt Q05397). In words: small-molecule microarray binders of FAK, primary screen, biochemical, 635/667 nm fluorescence, BSA, DTT (AID 1130).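 Further: composite of spot emission at 667 nm and signal to noise over triplicate slides.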 Conditions: PTK2 binding, 635 nm fluorescence, higher = more signal.
The test system of assay [12] is Fibrinogen (Alexa647-labelled). The assay is described as follows: fibrinogen binders on compound microarrays, profiling panel, artefact control for SMM control-protein annotation, biochemical, small-molecule microarray, 635/667 nm fluorescence (AID 1131).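 Further: z-score merges 667 nm fluorescence with per-spot signal-to-noise over triplicate slides.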 The settings on record: fibrinogen-A647 binding fluorescence, higher = more signal.
In assay [13] the target is Follistatin (Homo sapiens) (UniProt P19883). The assay is described as follows: follistatin binders on small-molecule microarrays, primary screen, biochemical, small-molecule microarray, 635/667 nm fluorescence (AID 1132). The settings on record: FST binding, 635 nm fluorescence, higher = more signal.
Chain of Follistatin (Homo sapiens) (P19883 whole entry, looked up): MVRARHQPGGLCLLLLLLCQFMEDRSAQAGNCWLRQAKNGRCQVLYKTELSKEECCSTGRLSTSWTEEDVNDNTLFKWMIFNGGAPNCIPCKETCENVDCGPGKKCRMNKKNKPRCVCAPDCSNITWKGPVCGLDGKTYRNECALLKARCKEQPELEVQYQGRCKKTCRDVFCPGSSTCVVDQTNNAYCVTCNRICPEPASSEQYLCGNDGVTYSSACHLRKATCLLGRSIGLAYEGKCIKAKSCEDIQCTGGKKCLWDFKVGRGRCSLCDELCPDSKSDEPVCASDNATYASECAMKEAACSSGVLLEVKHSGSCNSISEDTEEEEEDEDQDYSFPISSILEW
Assay [14] has as its target Fibroblast growth factor 2 (Homo sapiens) (UniProt P09038). In words: FGF2 binders on small-molecule microarrays, primary screen, biochemical, small-molecule microarray, 635/667 nm fluorescence (AID 1133). Conditions: small-molecule microarray binding, FGF2, fluorescence 635/667; higher = more signal.
The nature of assay [15]: mitochondrial membrane potential change in A549 cells, profiling panel, cell-based, JC-1 fluorescence, basal, 24 h, 100 nL (AID 1138).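 Further: A549 lung adenocarcinoma cells under basal conditions with no added stimulus; test concentration not given here.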 The settings on record: higher = more signal.
The subject of the next assay is Lefty1. In words: Lefty1 binders on small-molecule microarrays, primary screen, biochemical, small-molecule microarray, 635/667 nm fluorescence (AID 1139). Conditions: small-molecule microarray binding, fluorescence 635/667; higher = more signal.
In assay [16] the test system is wheat germ agglutinin (Triticum aestivum), Alexa647-labelled. In words: wheat germ agglutinin binders on compound microarrays, profiling panel, artefact control for SMM control-protein annotation, biochemical, small-molecule microarray, 635/667 nm fluorescence (AID 1140).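 Further: score merges 667 nm feature emission with signal to noise over triplicate slides.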 Conditions: WGA-A647 binding, 635 nm fluorescence, higher = more signal.
For assay [17], the target named is Luciferin 4-monooxygenase (Photinus pyralis) (UniProt P08659). In words: firefly luciferase enzyme inhibitors, primary screen, biochemical, luminescence, purified enzyme, 2006 set (AID 1141).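 Further: cell-free assay with purified firefly luciferase at 100 ng per well in PBS; test concentration not given here.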 Conditions: SteadyGlo luminescence, 30 min, higher = more signal, called active from +8 up or from −8 down.
Chain of Luciferin 4-monooxygenase (Photinus pyralis) (P08659 whole entry, looked up): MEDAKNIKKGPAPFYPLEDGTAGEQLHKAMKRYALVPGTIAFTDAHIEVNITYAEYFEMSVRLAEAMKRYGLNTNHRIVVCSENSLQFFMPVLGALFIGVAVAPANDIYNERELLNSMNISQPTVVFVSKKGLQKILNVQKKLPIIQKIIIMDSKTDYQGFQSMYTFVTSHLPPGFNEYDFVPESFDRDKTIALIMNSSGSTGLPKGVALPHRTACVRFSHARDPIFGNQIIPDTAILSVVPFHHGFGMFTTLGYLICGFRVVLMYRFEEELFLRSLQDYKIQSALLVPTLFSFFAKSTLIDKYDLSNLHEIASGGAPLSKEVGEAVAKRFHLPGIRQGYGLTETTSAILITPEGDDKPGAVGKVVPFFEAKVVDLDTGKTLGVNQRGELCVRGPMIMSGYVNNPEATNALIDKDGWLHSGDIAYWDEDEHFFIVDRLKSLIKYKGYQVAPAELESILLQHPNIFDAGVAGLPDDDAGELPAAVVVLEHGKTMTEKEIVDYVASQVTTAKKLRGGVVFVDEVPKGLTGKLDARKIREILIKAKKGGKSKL

Chain of Fibroblast growth factor 2 (Homo sapiens) (P09038 whole entry, looked up): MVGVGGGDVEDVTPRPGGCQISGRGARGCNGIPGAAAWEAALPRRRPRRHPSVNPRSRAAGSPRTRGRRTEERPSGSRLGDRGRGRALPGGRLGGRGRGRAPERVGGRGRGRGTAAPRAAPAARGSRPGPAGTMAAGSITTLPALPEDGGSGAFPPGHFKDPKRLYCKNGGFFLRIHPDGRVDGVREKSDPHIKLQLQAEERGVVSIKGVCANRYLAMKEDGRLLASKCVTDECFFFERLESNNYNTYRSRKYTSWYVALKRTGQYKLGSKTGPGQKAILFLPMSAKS
Chain of Focal adhesion kinase 1 (Homo sapiens) (Q05397 whole entry, looked up): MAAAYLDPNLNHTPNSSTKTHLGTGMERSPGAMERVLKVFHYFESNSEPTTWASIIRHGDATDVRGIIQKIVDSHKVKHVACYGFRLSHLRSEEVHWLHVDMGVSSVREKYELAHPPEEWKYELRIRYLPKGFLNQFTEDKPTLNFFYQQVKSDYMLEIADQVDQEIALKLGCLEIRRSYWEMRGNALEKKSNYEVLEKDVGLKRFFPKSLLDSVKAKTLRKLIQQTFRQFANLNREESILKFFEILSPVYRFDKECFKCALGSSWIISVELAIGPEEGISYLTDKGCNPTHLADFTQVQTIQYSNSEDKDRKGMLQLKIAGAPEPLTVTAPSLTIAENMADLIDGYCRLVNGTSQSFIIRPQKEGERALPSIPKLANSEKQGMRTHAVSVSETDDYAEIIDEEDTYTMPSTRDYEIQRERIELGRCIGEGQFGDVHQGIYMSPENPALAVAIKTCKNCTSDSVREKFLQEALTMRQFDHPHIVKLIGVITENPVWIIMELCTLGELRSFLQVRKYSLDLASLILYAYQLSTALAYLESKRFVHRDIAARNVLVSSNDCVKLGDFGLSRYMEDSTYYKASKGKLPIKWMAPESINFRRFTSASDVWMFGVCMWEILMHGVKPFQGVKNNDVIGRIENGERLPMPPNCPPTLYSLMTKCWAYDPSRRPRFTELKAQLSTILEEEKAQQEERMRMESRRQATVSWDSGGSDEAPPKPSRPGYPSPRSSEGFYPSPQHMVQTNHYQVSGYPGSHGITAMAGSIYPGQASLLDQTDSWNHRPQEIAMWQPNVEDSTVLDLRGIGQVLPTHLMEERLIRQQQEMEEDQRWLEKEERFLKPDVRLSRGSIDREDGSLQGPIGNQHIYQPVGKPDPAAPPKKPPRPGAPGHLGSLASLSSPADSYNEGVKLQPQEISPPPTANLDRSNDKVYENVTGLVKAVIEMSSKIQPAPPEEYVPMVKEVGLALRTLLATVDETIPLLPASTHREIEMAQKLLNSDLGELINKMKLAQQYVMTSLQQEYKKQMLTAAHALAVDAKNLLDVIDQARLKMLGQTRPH

With `CCOC(=O)C[C@H]1[C@H](OC(=O)Cc2ccc3c(c2)OCO3)[C@@H](NC(=O)c2ccc(-c3ccccc3)cc2)c2cc(OCCCO)ccc2N1C(=O)c1ccccc1`, the composite z-score is 0.731 in the assay with Albumin (Bos taurus); 0.0316 in assay [2]; -0.0649 in [3]; 0.364 in assay [4]; 0.341 in [5]; -0.202 in [6]. Also, the composite z-score stood at 0.792 in the assay with Sam68 (KHDRBS1); 0.379 in [7]; 0.645 in assay [8]; 0.18 in assay [9]; 1.06 in assay [10]; 0.356 in assay [11]. For the same compound, the composite z-score in [12] stood at 0.672; in assay [13], 0.526; in [14], 0.685; in the assay on Lefty1, 0.419; in [16] it was 0.507. Moreover, the composite Z-score in assay [1] was 0.133 (inactive). For the same compound, the z-score in assay [15] was 2.42; in [17], -1.16 (inactive).

For `CC(C)NC(=O)[C@@]1(Cc2ccccc2I)c2ccccc2C(=O)N(Cc2ccccc2)[C@H]1c1ccc(CO)cc1`, the composite z-score was 0.162 with Albumin (Bos taurus); 0.204 in [2]; -0.0608 in assay [3]; 0.481 in [4]; 1.96 in assay [5]; 0.206 in assay [6]. Also, the composite z-score in the assay with Sam68 (KHDRBS1) was 1.29; in [7], 0.325; in assay [8], 0.968; in assay [9], 3.2; in assay [10], 1.19; in assay [11], 1.05. The composite z-score in assay [12] is 0.387; in [13], 1.29; in assay [14], 1.07; in the assay on Lefty1, 1.19; in assay [16], 0.131. Moreover, in assay [1], the composite Z-score was 1.17 (inactive). Besides, the z-score was 0.188 in assay [15] and 0.277 (inactive) in assay [17].

Turning to `CC(C)C[C@@H]1NC(=O)[C@@H]2C[C@H](C(=O)NCCCCCC[N+](C)(C)C)[C@H](c3ccc(O)cc3)N2C1=O`, the composite z-score with Albumin (Bos taurus) was -0.0787; in assay [2] it was 0.0562; in assay [3], -0.189; in assay [4] it was 0.678; in assay [5] it was 1.58; in assay [6], 0.301. For the same compound, the composite z-score in the assay on Sam68 (KHDRBS1) amounted to 1.25; in assay [7], 1.33; in [8], 0.989; in [9], 1.59; in [10] it was 0.922; in assay [11], 0.11. For the same compound, the composite z-score is 0.427 in assay [12]; 1.18 in assay [13]; 0.998 in assay [14]; 1.08 with Lefty1; 0.56 in assay [16]. Moreover, in assay [1], the composite Z-score was 0.729 (inactive). Also, the z-score in [15] was -0.158; in assay [17], 0.0519 (inactive).

Regarding `C[C@H]1NC(=O)[C@H](Cc2ccccc2)NC(=O)[C@@]23C(=O)N[C@@H](Cc4ccccc4)C2[C@H](C)[C@@]2(C)O[C@H]2C3/C=C/C/C=C\CNC1=O` (stereo not given in full), the composite z-score was -1.45 with Albumin (Bos taurus); -0.15 in assay [2]; -0.118 in assay [3]; -0.0479 in assay [4]; -1.21 in assay [5]; 0.0584 in assay [6]. Moreover, the composite z-score is -1.69 with Sam68 (KHDRBS1); 0.417 in [7]; -1.44 in assay [8]; -0.708 in assay [9]; -1.27 in [10]; -0.261 in assay [11]. Further, the composite z-score in assay [12] was -1.75; in assay [13], 0.275; in assay [14] it was 0.0643; in the assay on Lefty1, -0.94; in [16] it was -0.585. In [1], the composite Z-score is 0.572 (inactive). Besides, the z-score is 0.593 in assay [15] and -0.923 (inactive) in [17].

For `C=CCC(OC(C)=O)[C@@H]1[C@@H](N(Cc2ccc(-c3ccccc3)cc2)C(=O)Cc2ccc(F)cc2)c2cc(OCCCO)ccc2N1C(=O)c1ccc2ccccc2n1` (stereo not given in full), the composite z-score in the assay with Albumin (Bos taurus) was 0.59; in assay [2], 0.0653; in [3], -0.0796; in [4], -0.161; in [5], 0.164; in assay [6], 0.0508. In addition, the composite z-score in the assay with Sam68 (KHDRBS1) was -0.0112; in assay [7] it was 0.255; in [8] it was -0.526; in assay [9], -0.26; in assay [10] it was -0.0475; in assay [11] it was -0.312. For the same compound, the composite z-score is 0.165 in assay [12]; 0.177 in assay [13]; 0.253 in [14]; -0.192 in the assay with Lefty1; 0.216 in [16]. In addition, the composite Z-score in assay [1] is -1.01 (inactive). The results for the z-score in [15] and in assay [17] were 1.94 and -1.26 (inactive), respectively.
